# Reference: PubChem BioAssay (NCI)
# The panel holds about 83,000 compounds, 20% with a hit somewhere; the sample as a whole holds those more often.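 Each cell line was grown in a 96-well plate and treated with one concentration of compound for 48 hours. Values below 10 were considered active.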 Active and inactive are the calls of the source.
# What was measured:
# Assay in all cases: NCI-60 one-dose screen, 48 h (100 = growth as untreated, 0 = no growth, -100 = all killed)
# Conditions in all cases: 10 µM unless noted
# NCI-H23 lung = system: NCI-H23 lung
# NCI-H226 lung = system: NCI-H226 lung
# NCI-H322M lung = system: NCI-H322M lung
# HOP-62 NSCLC = system: HOP-62 NSCLC
# NCI-H460 lung = system: NCI-H460 lung
# HOP-92 NSCLC = system: HOP-92 NSCLC
# NCI-H522 lung = system: NCI-H522 lung
# A549/ATCC NSCLC = system: A549/ATCC NSCLC
# 786-0 renal = system: 786-0 renal
# COLO 205 colon = system: COLO 205 colon
Compound,growth (NCI-H23 lung),growth (NCI-H226 lung),growth (NCI-H322M lung),growth (HOP-62 NSCLC),growth (NCI-H460 lung),growth (HOP-92 NSCLC),growth (NCI-H522 lung),growth (A549/ATCC NSCLC),growth (786-0 renal),growth (COLO 205 colon)
COc1ccc2cc(/C=C3\N=C(c4cc(OC)c(OC)c(OC)c4)OC3=O)c(OC)nc2c1,101% (inactive),107% (inactive),107% (inactive),88.9% (inactive),111% (inactive),97.7% (inactive),82.3% (inactive),96.7% (inactive),100% (inactive),117% (inactive)
Cc1c(C(=O)Nc2nc3ccccc3[nH]2)cnn1-c1ccccn1,101% (inactive),104% (inactive),111% (inactive),107% (inactive),103% (inactive),135% (inactive),76.2% (inactive),86.3% (inactive),107% (inactive),126% (inactive)
COc1cc(-c2csc(NC(=O)Nc3ccc(Cl)cc3)n2)cc(OC)c1OC,11.3% (inactive),32.6% (inactive),64.8% (inactive),38.5% (inactive),24.9% (inactive),7.26% (active),3.25% (active),17.8% (inactive),47.5% (inactive),13.2% (inactive)
O=[N+]([O-])c1ccc(Oc2ccc(-c3ccccc3)cc2)cc1,85.3% (inactive),76.7% (inactive),100% (inactive),92.1% (inactive),92.9% (inactive),74.3% (inactive),67.5% (inactive),91.5% (inactive),84.6% (inactive),109% (inactive)
CC1CCCN(CCCCCOc2ccc3oc4ccc(Cl)cc4c(=O)c3c2)C1 (stereo not given),78.6% (inactive),104% (inactive),84.4% (inactive),85.7% (inactive),54.5% (inactive),88.8% (inactive),71.1% (inactive),76.1% (inactive),68.2% (inactive),57.5% (inactive)
c1ccc(-c2cn3ccnc3c(-c3ccc4c(c3)ncn4C3CCCCC3)n2)cc1,103% (inactive),106% (inactive),97.1% (inactive),87.1% (inactive),104% (inactive),89.1% (inactive),83.9% (inactive),91% (inactive),91.8% (inactive),99.7% (inactive)
COc1cc(/C=C/CO)cc(OC)c1O[C@@H]1O[C@H](CO)[C@@H](O)[C@H](O)[C@H]1O,102% (inactive),86.2% (inactive),107% (inactive),94.2% (inactive),103% (inactive),94% (inactive),94.8% (inactive),91.7% (inactive),96.7% (inactive),107% (inactive)
CCCn1c2cc(OCc3cn(-c4ccc(Br)cc4)nn3)ccc2c2ccnc(C)c21,81.7% (inactive),25.6% (inactive),71.5% (inactive),63.9% (inactive),36.2% (inactive),60% (inactive),76.1% (inactive),53.7% (inactive),36.7% (inactive),42% (inactive)
Cc1nc2sc(C(=O)Nc3ccccc3Cl)c(N)c2cc1C(C)O (stereo not given),93.5% (inactive),93.1% (inactive),91.1% (inactive),75.8% (inactive),98.8% (inactive),83.3% (inactive),74% (inactive),75.6% (inactive),84.8% (inactive),60.2% (inactive)
CC(=O)O[C@@H]1C[C@]2(C)[C@H]3[C@H](O)C[C@@H]4C5=CC(C)(C)CC[C@]5(C)CC[C@@]4(C)[C@]3(C)CC[C@H]2C(C)(C)[C@H]1O,95.7% (inactive),99.4% (inactive),118% (inactive),101% (inactive),102% (inactive),115% (inactive),103% (inactive),94% (inactive),99.3% (inactive),117% (inactive)
N#Cc1nc(-c2ccccc2)oc1S(=O)(=O)NCC(c1ccc(Cl)cc1)N1CCCCC1 (stereo not given),78.5% (inactive),117% (inactive),85.3% (inactive),96.3% (inactive),77.2% (inactive),79.4% (inactive),-18.3% (active),89.2% (inactive),87.1% (inactive),79.3% (inactive)
CC(C)CSc1nc(Nc2ccccc2)c(C#N)c(-c2ccc(F)cc2)n1,38.7% (inactive),6.87% (active),27.9% (inactive),7.29% (active),3.5% (active),-47.6% (active),59.1% (inactive),21.4% (inactive),-45.6% (active),20.3% (inactive)
C=C1C(=O)O[C@H]2[C@H]1CC/C(COC(=O)CCC(=O)OC/C1=C/CC[C@@]3(C)O[C@H]3[C@H]3OC(=O)C(=C)[C@@H]3CC1)=C\CC[C@@]1(C)O[C@@H]21,58.5% (inactive),84.3% (inactive),96.1% (inactive),85.7% (inactive),93.9% (inactive),-1.85% (active),-69.2% (active),88.7% (inactive),40.7% (inactive),-55% (active)
CC1(C)[C@@H](O)CC[C@]2(C)[C@H]3CC[C@@H]4[C@H]5[C@H](c6cn(-c7ccccc7)nn6)CC[C@]5(CO)CC[C@@]4(C)[C@]3(C)CC[C@@H]12,92.1% (inactive),80.9% (inactive),79.7% (inactive),93.9% (inactive),78.4% (inactive),100% (inactive),69.4% (inactive),74.5% (inactive),91.7% (inactive),95.2% (inactive)
c1ccc(-c2n(Cc3ccc4ccccc4n3)cc[n+]2Cc2ccc3ccccc3n2)cc1,22.9% (inactive),36.2% (inactive),85.9% (inactive),74.3% (inactive),41.6% (inactive),-6.03% (active),16.2% (inactive),73.3% (inactive),77.7% (inactive),-49.3% (active)
Cc1nnc(/N=C2\NC(=O)/C(=C/c3ccc(N(C)C)cc3)S2)s1,81.7% (inactive),89.2% (inactive),85.5% (inactive),65.8% (inactive),33.2% (inactive),85.1% (inactive),2.45% (active),63.5% (inactive),76.8% (inactive),98.7% (inactive)
O=C(CCl)N1CCCc2ccccc21,101% (inactive),101% (inactive),94% (inactive),107% (inactive),99.3% (inactive),97.2% (inactive),96.8% (inactive),109% (inactive),104% (inactive),108% (inactive)
C=C(C)[C@@H]1CC[C@]2(C(=O)O)CC[C@]3(C)[C@H](CC[C@@H]4[C@@]5(C)C[C@@H](CC#Cc6ccccc6)C(=O)C(C)(C)[C@@H]5CC[C@]43C)[C@@H]12,25.2% (inactive),28.5% (inactive),31.9% (inactive),32.5% (inactive),24.1% (inactive),48.2% (inactive),11.6% (inactive),25.3% (inactive),35.3% (inactive),20.8% (inactive)
C=C(C)[C@@H]1CC[C@]2(C(=O)OCCOCCOCC[P+](c3ccccc3)(c3ccccc3)c3ccccc3)CC[C@]3(C)[C@H](CC[C@@H]4[C@@]5(C)CC[C@H](C)C(C)(C)[C@@H]5CC[C@]43C)[C@@H]12,-80% (active),-70.9% (active),-98.1% (active),-79.5% (active),-78% (active),-83.3% (active),-80.6% (active),-83.7% (active),-83.3% (active),-82.2% (active)
O=C1Nc2ccccc2C12C=C(c1ccccc1)Nc1c2c(-c2ccccc2)nn1-c1ccccc1 (stereo not given),84.1% (inactive),96.9% (inactive),82.7% (inactive),81.4% (inactive),36.5% (inactive),66.4% (inactive),69.4% (inactive),44.8% (inactive),80.6% (inactive),80.8% (inactive)
C=C1C(=O)O[C@H]2[C@H]1CC/C(COC(=O)/C=C/c1cccnc1)=C\CC[C@@]1(C)O[C@@H]21,56.2% (inactive),38.5% (inactive),93.6% (inactive),72.4% (inactive),77.4% (inactive),19.1% (inactive),-43.5% (active),61.8% (inactive),2.95% (active),-46% (active)
CCOC(=O)/C(=C/c1c(-c2ccccc2)[nH]c2ccccc12)C(=O)c1ccc(Cl)cc1,55% (inactive),71.3% (inactive),78.6% (inactive),48% (inactive),33.1% (inactive),13.5% (inactive),19.8% (inactive),39.6% (inactive),26.5% (inactive),63.2% (inactive)
COc1cc(/C=C/C(=O)c2ccc(NC(=O)CSc3nnc(-c4cc(OC)c(OC)c(OC)c4)n3-c3ccccc3)cc2)cc(OC)c1OC,-3.58% (active),-64% (active),64.5% (inactive),-9.19% (active),13% (inactive),53.9% (inactive),-4.14% (active),20.2% (inactive),-52% (active),10.2% (inactive)
CC(C)(C)CC(C)(C)Cc1ccc(OCCOCC[N+](C)(C)Cc2ccccc2)cc1,20.7% (inactive),38.1% (inactive),70.6% (inactive),66.1% (inactive),13.7% (inactive),-7.72% (active),9.27% (active),71.8% (inactive),44.5% (inactive),-72.3% (active)
O=c1nc(-c2ccccc2)c2cc(-c3ccc(N4CCCC4)nc3)ccc2[nH]1,73.1% (inactive),77.2% (inactive),82.6% (inactive),62.6% (inactive),57.7% (inactive),61.4% (inactive),37.6% (inactive),59.7% (inactive),69.5% (inactive),88.3% (inactive)
CC1CCN(CCCCCOc2ccc3oc4cc(Cl)ccc4c(=O)c3c2)CC1,87.7% (inactive),113% (inactive),73.8% (inactive),82.2% (inactive),36.3% (inactive),93.6% (inactive),69.9% (inactive),68.6% (inactive),65.1% (inactive),36.6% (inactive)
